Experimental data from PubChem BioAssay (Tox21).
Records with an inconclusive call do not appear. Calls of active or inactive are those of the source. Unless noted, the call rests on the fitted dose curve; in most records, active means well fitted curve in the direction sought with a large enough effect in the repeat runs; inconclusive means weak or mixed curves; inactive means no such curve, though single readings can be large; an effect the other way counts as inactive or inconclusive.

What was measured:
[1] = qHTS assay to identify small molecule antagonists of the glucocorticoid receptor (GR) signaling pathway - cell viability counter screen (AID 720693); conditions: GR-bla HeLa viability, CellTiter-Glo luminescence, 18 h, with 5 nM dexamethasone present; series mostly up to 58.5 µM; further: nearly all actives have a fitted effect of over 55% in size
[2] = qHTS assay for identifying genotoxic compounds that show differential cytotoxicity against isogenic chicken DT40 cell lines with known DNA damage response pathways - wild type cell line (AID 743012); conditions: DT40 wild type chicken cells viability, CellTiter-Glo, 40 h; series mostly up to 68.4 µM; further: nearly all actives have a fitted effect of over 60% in size
Summary of the method: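 First, wild type DT40 cells were plated at 300 per well and equilibrated about 0.5 h at 37 C/5% CO2. Next, compounds in DMSO were added and exposure lasted 40 h. Finally, CellTiter-Glo was added for 30 min at room temperature and luminescence recorded.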

[3] = qHTS assay for identifying genotoxic compounds that show differential cytotoxicity against isogenic chicken DT40 cell lines with known DNA damage response pathways - Rev3 mutant cell line (AID 743014); conditions: chicken DT40 Rev3-/- viability, CellTiter-Glo, 40 h; series mostly up to 68.4 µM; further: nearly all actives have a fitted effect of over 55% in size
[4] = qHTS assay for identifying genotoxic compounds that show differential cytotoxicity against isogenic chicken DT40 cell lines with known DNA damage response pathways - Rad54/Ku70 mutant cell line (AID 743015); conditions: DT40 Rad54/Ku70 mutant viability, CellTiter-Glo, 40 h; series mostly up to 66.8 µM; further: nearly all actives have a fitted effect of over 60% in size
[5] = qHTS assay to identify small molecule antagonists of the androgen receptor (AR) signaling pathway - cell viability counter screen (AID 743033; further: nearly all actives have a fitted effect of over 45% in size); conditions: AR-bla HEK293 viability, CellTiter-Glo luminescence, 16 h; series mostly up to 58.5 µM
[6] = qHTS assay to identify small molecule antagonists of the androgen receptor (AR) signaling pathway using the MDA cell line - cell viability counter screen (AID 743041; further: nearly all actives have a fitted effect of over 45% in size); conditions: MDA-kb2 viability, CellTiter-Fluor, 16 h, cells co-treated with R1881 androgen agonist; series mostly up to 70.3 µM
Summary of the method: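 Viability counter screen run alongside the AR antagonist reporter: cells seeded 5 h before compound, R1881 added, 16 h incubation at 37C without CO2, fluorescent CellTiter-Fluor signal quantified.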

[7] = qHTS assay to identify small molecule antagonists of the thyroid receptor (TR) signaling pathway - cell viability counter screen (AID 743064); conditions: GH3.TRE-Luc viability, CellTiter-Fluor, 24 h; series mostly up to 70.3 µM; further: nearly all actives have a fitted effect of over 50% in size
Summary of the method: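 Viability of T3-stimulated (1 nM final) GH3.TRE-Luc cells is measured by CellTiter-Fluor fluorescence after 23.5 h compound exposure at 37 °C plus 30 min reagent incubation.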

[8] = qHTS assay to identify small molecule antagonists of the thyroid receptor (TR) signaling pathway (AID 743065); conditions: GH3.TRE-Luc, T3-stimulated luciferase inhibition, 23.5 h; series mostly up to 70.3 µM; further: nearly all actives have a fitted effect of over 55% in size
Summary of the method: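 GH3.TRE-Luc rat pituitary cells carrying two TR response elements driving luciferase were plated for 4 h, given compound plus 1 nM T3 (final), and incubated 23.5 h at 37 C. ONE-Glo luminescence measured reporter inhibition; CellTiter-Fluor fluorescence tracked cytotoxicity.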

[9] = system: thyroid hormone receptor (rat, GH3 cells); assay: qHTS assay to identify small molecule agonists of the thyroid receptor (TR) signaling pathway (AID 743066; calls by dose curve); conditions: GH3.TRE-Luc cells, TR agonist luciferase, 24 h; series mostly up to 83.9 µM
[10] = target: Estrogen receptor (Homo sapiens) (UniProt P03372); assay: qHTS assay to identify small molecule antagonists of the estrogen receptor alpha (ER-alpha) signaling pathway (AID 743069; active means well fitted curve in the direction sought with a large enough effect in the signal ratio in the repeat runs, not every such curve was filed as active; the % refers to the signal ratio); conditions: HEK293 ER-alpha-UAS-bla, beta-lactamase ratio, antagonist mode; series mostly up to 69.4 µM
Summary of the method: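 Estradiol-stimulated ER-alpha-UAS-bla HEK293 cells, 18 hr compound exposure at 37C. LiveBLAzer B/G substrate, 2 hr RT, fluorescence read.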

[11] = qHTS assay to identify small molecule antagonists of the estrogen receptor alpha (ER-alpha) signaling pathway - cell viability counter screen (AID 743074; calls by dose curve;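 further: HEK293 cells carrying ER-alpha-UAS-bla reporter stimulated with 17beta-estradiol; nearly all actives have a fitted effect of over 45% in size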); conditions: ERalpha-bla HEK293 viability, CellTiter-Glo luminescence, 18 h; series mostly up to 69.4 µM
[12] = target: Estrogen receptor (Homo sapiens) (UniProt P03372); assay: qHTS assay to identify small molecule agonists of the estrogen receptor alpha (ER-alpha) signaling pathway (AID 743075; calls by dose curve;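 further: HEK293 GripTite cells with ER-alpha and UAS-driven beta-lactamase reporter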); conditions: HEK293 ER-alpha-UAS-bla, beta-lactamase FRET ratio, 18 h; series mostly up to 70.1 µM
[13] = target: Estrogen receptor (Homo sapiens) (UniProt P03372); assay: qHTS assay to identify small molecule agonists of the estrogen receptor alpha (ER-alpha) signaling pathway using the BG1 cell line (AID 743079); conditions: BG1Luc4E2 cells, ERE-luciferase agonist, 22 h; series mostly up to 70.3 µM; further: nearly all actives have a fitted effect of over 20% in size
[14] = qHTS assay to identify small molecule antagonists of the estrogen receptor alpha (ER-alpha) signaling pathway using the BG1 cell line - cell viability counter screen (AID 743081); conditions: BG1Luc4E2 viability, CellTiter-Fluor, 22 h; series mostly up to 70.3 µM;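 further: compound given together with 17beta-estradiol as the ER stimulus; nearly all actives have a fitted effect of over 45% in size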
[15] = target: Aromatase (Homo sapiens) (UniProt P11511); assay: qHTS assay to identify aromatase inhibitors (AID 743083); conditions: MCF-7 aro ERE, testosterone-driven ERE luciferase, 24 h; series mostly up to 70.3 µM; further: nearly all actives have a fitted effect of over 55% in size
[16] = qHTS assay to identify aromatase inhibitors - cell viability counter screen (AID 743084); conditions: MCF-7 aro ERE viability, CellTiter-Fluor, 24 h; series mostly up to 70.3 µM
[17] = qHTS assay to identify small molecule antagonists of the estrogen receptor alpha (ER-alpha) signaling pathway using the BG1 cell line (AID 743080; calls by dose curve;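 further: BG1 cells stimulated with 17beta-estradiol alongside compound; nearly all actives have a fitted effect of over 25% in size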); conditions: BG1Luc4E2 ERE-luciferase antagonist mode, luminescence; series mostly up to 70.3 µM
Summary of the method: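 After 5 days in phenol-red-free 10% charcoal-stripped FBS medium, BG1-Luc-4E2 cells were seeded, left 24 h at 37 C, co-treated with compounds and 17beta-estradiol for 21.5 h, then assayed for viability and luciferase.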

Measured: Potency

Sequence of Estrogen receptor (Homo sapiens) (P03372 whole entry, looked up): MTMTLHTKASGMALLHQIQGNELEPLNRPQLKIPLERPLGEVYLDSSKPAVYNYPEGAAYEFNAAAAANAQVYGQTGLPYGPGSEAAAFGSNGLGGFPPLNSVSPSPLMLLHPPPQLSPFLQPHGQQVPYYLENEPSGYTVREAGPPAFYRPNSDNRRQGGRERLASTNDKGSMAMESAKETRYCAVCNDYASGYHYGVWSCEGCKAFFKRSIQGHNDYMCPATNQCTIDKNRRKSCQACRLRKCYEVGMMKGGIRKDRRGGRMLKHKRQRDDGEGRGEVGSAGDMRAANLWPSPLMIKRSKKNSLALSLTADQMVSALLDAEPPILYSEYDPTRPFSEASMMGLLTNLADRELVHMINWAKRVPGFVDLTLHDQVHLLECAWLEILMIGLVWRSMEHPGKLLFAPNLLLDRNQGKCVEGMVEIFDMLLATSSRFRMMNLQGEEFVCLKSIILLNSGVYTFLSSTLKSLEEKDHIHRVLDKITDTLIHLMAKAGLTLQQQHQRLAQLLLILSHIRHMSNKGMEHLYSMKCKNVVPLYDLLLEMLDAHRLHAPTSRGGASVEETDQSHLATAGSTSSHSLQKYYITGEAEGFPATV
Sequence of Aromatase (Homo sapiens) (P11511 whole entry, looked up): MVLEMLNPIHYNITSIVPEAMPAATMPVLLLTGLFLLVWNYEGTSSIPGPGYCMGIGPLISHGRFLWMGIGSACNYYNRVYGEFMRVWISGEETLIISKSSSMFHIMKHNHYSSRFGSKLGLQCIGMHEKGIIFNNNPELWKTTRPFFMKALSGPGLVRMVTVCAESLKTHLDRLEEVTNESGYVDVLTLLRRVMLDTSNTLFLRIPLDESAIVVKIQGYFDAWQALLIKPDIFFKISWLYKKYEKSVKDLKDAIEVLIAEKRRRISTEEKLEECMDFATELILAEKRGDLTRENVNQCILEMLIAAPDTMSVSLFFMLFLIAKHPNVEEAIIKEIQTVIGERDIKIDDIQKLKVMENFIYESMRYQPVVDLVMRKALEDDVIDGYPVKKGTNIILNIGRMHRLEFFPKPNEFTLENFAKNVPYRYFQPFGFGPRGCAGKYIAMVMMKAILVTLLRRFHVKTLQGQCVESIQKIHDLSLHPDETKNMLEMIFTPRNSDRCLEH

CCCCCC(=O)OCCc1ccccc1
inactive: [1] | [2] | [3] | [4] | [5] | [6] | [7] | [8] | [9] | [10] | [11] | [12] | [13] | [14] | [15] | [16]

O=S(=O)(O)c1cccc2ccccc12
inactive: [1] | [2] | [3] | [4] | [5] | [6] | [7] | [8] | [9] | [11] | [14] | [15]

O=C1CCCCCCCCCCCCCCO1
inactive: [1] | [2] | [3] | [4] | [5] | [6] | [7] | [8] | [9] | [11] | [14] | [15] | [16]

CC(CO)(CO)[N+](=O)[O-]
inactive: [1] | [2] | [3] | [4] | [5] | [6] | [7] | [8] | [9] | [10] | [11] | [12] | [14] | [16]

CCCCCCCCCCCCCCCCCCO
inactive: [1] | [2] | [3] | [4] | [5] | [6] | [7] | [8] | [9] | [10] | [11] | [12] | [13] | [14] | [15] | [16]

C=COC(=O)C(C)(CC)CCC(C)C (centres undefined)
inactive: [1] | [2] | [3] | [4] | [5] | [6] | [7] | [8] | [9] | [10] | [12] | [13] | [17] | [14] | [15] | [16]

CCN1C=CN(C)C1C (centres undefined)
inactive: [1] | [2] | [3] | [4] | [5] | [6] | [7] | [8] | [9] | [10] | [11] | [12] | [13] | [14] | [15] | [16]

CCC(C(=O)NC(=O)NC(C)=O)c1ccccc1 (centres undefined)
inactive: [1] | [2] | [3] | [4] | [5] | [6] | [7] | [8] | [9] | [10] | [11] | [12] | [13] | [15] | [16]

CC[N+](C)(CC)CCOC(=O)C1c2ccccc2Oc2ccccc21
inactive: [1] | [2] | [3] | [4] | [5] | [6] | [7] | [8] | [9] | [11] | [14] | [15] | [16]

CCCCCCC#CC(=O)OC
inactive: [1] | [2] | [3] | [4] | [5] | [6] | [7] | [8] | [9] | [11] | [14] | [15] | [16]
